Compound activity as filed in PubChem.
This is a sample that favours compounds with a hit; in the whole collection about 10% have one here.
Six1-Eya2 inh = blocks human Six1 binding to Eya2; Q15475+O00167; AlphaScreen GST-Six1/His-Eya2 binding, biochemical; stronger effect = lower value; 360,000 tested, 0.56% active; activity change, % (no concentration beside the values); in the data active = activity change below about -65%; inconclusive = mostly about -30% to -63%; note: % is set by controls: 0 for no effect and ±100 for the full control effect
Target sequence (O00167 whole entry, looked up): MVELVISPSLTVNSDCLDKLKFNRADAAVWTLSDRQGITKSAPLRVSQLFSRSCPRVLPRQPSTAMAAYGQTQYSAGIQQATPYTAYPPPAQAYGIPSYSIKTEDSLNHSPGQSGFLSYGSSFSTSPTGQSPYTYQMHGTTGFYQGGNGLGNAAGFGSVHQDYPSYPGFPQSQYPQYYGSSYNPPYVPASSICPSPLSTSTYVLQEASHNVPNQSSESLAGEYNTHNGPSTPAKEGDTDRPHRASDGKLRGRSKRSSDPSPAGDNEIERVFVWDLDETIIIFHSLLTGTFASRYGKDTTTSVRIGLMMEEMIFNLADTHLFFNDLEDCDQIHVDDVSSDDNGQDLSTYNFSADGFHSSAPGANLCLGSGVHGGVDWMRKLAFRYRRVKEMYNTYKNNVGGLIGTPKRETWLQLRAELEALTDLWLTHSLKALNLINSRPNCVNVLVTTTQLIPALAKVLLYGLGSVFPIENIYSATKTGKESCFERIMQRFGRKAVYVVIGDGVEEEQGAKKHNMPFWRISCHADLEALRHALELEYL
Target sequence (Q15475 whole entry, looked up): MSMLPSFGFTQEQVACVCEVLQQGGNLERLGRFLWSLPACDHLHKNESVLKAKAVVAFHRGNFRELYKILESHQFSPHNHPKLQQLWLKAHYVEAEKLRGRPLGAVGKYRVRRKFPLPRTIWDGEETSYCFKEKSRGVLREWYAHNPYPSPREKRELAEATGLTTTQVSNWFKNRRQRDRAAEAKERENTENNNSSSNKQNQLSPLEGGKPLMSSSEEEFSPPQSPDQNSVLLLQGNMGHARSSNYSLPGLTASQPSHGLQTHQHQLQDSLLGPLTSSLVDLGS
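AlphaScreen luminescence read after one hour at 37 °C in darkness. Pin-transferred compounds met GST-Six1 and His-Eya2 protein (5X stock 250 nM/500 nM) plus glutathione donor and Ni-chelate acceptor beads (5X, 50 ug/mL).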
JMJD2A Tudor = blocks the human JMJD2A Tudor domain; O75164; AlphaScreen JMJD2A-Tudor / H3K4me3 peptide binding; Potency, µM (top dose mostly 114 µM), for inactives: top-dose activity change, negative = inhibition, most hits filed as inhibitors; 390,000 tested, 4.4% active; AID 504339; note: potency is the fitted concentration of half-maximal effect; % is set by controls: 0 for no effect and ±100 for the full control effect; nearly all actives have a fitted effect of over 50% in size
BAZ2B inh = blocks human BAZ2B. Q9UIF8. AlphaScreen BAZ2B-H3K14Ac peptide displacement. Potency, µM (top dose mostly 114 µM), for the others: at the top dose activity change, negative = inhibition, actives largely listed as inhibitors. 360,000 tested, 4.4% active. AID 504333; note: potency is the fitted concentration of half-maximal effect; % is set by controls: 0 for no effect and ±100 for the full control effect; nearly all actives have a fitted effect of over 60% in size
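Inhibition is scored as reduced AlphaScreen emission. The BAZ2B/b-H3(5-23)K14Ac complex (50 nM each) in PBS pH 7.4, 0.01% Tween-20 meets compound (up to 110 uM) for 30 min at RT before bead addition.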
HP1b binding inh = blocks HP1-beta chromodomain binding to methylated histone tails | P83916 | AlphaScreen HP1-beta / biotin-H3K9me3 peptide binding | Potency, µM (series often up to 114 µM), inactives show top-dose activity change, negative = inhibition, actives largely listed as inhibitors | 390,000 tested, 0.56% active | AID 540317; note: potency is the fitted concentration of half-maximal effect; nearly all actives have a fitted effect of over 70% in size
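AlphaScreen: HP1-beta (50 nM) preformed 30 min with biotin-H3(1-18)K9me3 peptide (50 nM) in PBS pH 7.4, 0.01% Tween-20. Compound added for 30 min at RT, then streptavidin donor/nickel chelate acceptor beads (10 ug/mL) for 30 min.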
G9a inh = inhibitors of human histone lysine methyltransferase G9a | Q96KQ7 | G9a H3K9 monomethylation, AlphaScreen, 2 h | Potency, µM (titrated, usually from 102 µM), for inactives: top-dose activity, negative = inhibition, most hits filed as inhibitors | 350,000 tested, 8.8% active; note: potency is the fitted concentration of half-maximal effect; % is set by controls: 0 for no effect and ±100 for the full control effect; nearly all actives have a fitted effect of over 75% in size
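Enzyme 20 nM + cpd, 15 min RT; add b-H3K9 pep 500 nM / SAM 20 uM; 2 h RT; anti-H3K9me1 Ab 0.5 ug/mL + SA donor / anti-rabbit acceptor beads 20 ug/mL each, 10 min; AlphaScreen read.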
CtBP-E1A inh = inhibitors of CtBP/E1A interaction. AlphaScreen GST-E1A/His-CtBP binding, 1536-well; stronger effect = lower value. activity change, % (no concentration beside the values). 340,000 tested, 0.49% active. AID 651724; in the data active = activity change below about -65%; inconclusive = mostly about -30% to -63%; note: % is set by controls: 0 for no effect and ±100 for the full control effect
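Protein mix (5X: 125 nM each GST-E1A, His-CtBP) was incubated with pinned compound 2 h at 37 deg C in dark, in 50 mM Tris pH 8.0 buffer with 300 mM NaCl. Glutathione donor and nickel acceptor beads followed; AlphaScreen signal read after 1 h.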
* hit, by the source's call; ? = inconclusive; . = no result given; ! = not confirmed by another sample; [ ] = dose if it differs, or a comment. Unless noted, calls come from the whole dose curve; as a rule, active = well fitted inhibition curve with a large enough effect; inconclusive = small, poorly fitted or top-dose-only effect; inactive = no such curve, though single readings can be large or run the other way.

SMILES	Six1-Eya2 inh	JMJD2A Tudor	BAZ2B inh	HP1b binding inh	G9a inh	CtBP-E1A inh
O=C(CCC1CCCC1)N1CCC(N2CCN(c3ccccc3)CC2)CC1	-2.9	1.41µM*	31.6µM*	?	?	1.0
C=CCNc1nc(-c2sc(NC(=O)CC)nc2C)cs1	-2.2	-29.7%	?	-3.4%	8.91µM*	-1.0
CCN(CC)CCN1C(=O)C(O)=C(C(=O)c2cc3ccccc3o2)C1c1cccnc1 (stereo unspecified)	-1.6	-19.9%[11.4 µM]	-1.5%	49.6%	89.1µM*	0.7
CNC(=S)NNC(=O)c1cn(C)nc1C	9.3	-10.5%	-7.8%	54.3%	39.8µM*	?
Cc1nnc(SCC(=O)Nc2ccccc2)c2ccccc12	-0.1	-17.5%	2.9%	5.6%	0.1%[12.7 µM]	-1.4
O=C(CN1CCN(c2nc(-c3ccc(F)cc3)cs2)CC1)NCc1ccc2c(c1)OCO2	-21.6	?	?	-22.0%	39.8µM*	-20.6
COc1ccc(C2CC(c3ccc4ccccc4c3)=NN2C(=O)CSc2ncccn2)cc1 (stereo unspecified)	-24.4	-21.9%	-1.1%	17.4%	39.8µM*	-6.9
Fc1ccc(/C=C2\CCCC3=C2NC(=S)NC3c2ccc(F)cc2)cc1 (stereo unspecified)	.	.	?	.	22.4µM*	.
COc1ccc(NC(=O)C2=C(C)Nc3nc(SCc4ccccc4C)nn3C2c2cc(OC)c(O)c(OC)c2)cc1 (stereo unspecified)	.	-9.9%	79.4µM*	32.5%	-25.8%[59 µM]	.
CCN(CC)c1ccc(-c2nnc(SCC(=O)N(CCOC)c3c(N)n(CC(C)C)c(=O)[nH]c3=O)o2)cc1	-10.7	-12.4%	-33.7%	3.2%	-50.8%	5.5
Cc1cccc2sc(NNC(=O)c3cc(=O)c4ccccc4o3)nc12	-17.3	?	44.7µM*	-11.8%	.	-3.6
CC(C)c1ccc(S(=O)(=O)N2CCC(C(=O)N3CCN(c4cccc(Cl)c4)CC3)CC2)cc1	-10.1	-6.4%	.	10.1%	.	-4.7
O=C(O)c1ccccc1OC(=O)C12CC3CC(CC(C3)C1)C2	3.1	-3.9%	-11.8%	24.1%	.	25.3
COc1ccc2c(c1)cc(CNc1ccc(OC)c(OC)c1)c(=O)n2CC(=O)Nc1ccc(F)cc1	.	-34.5%	?	2.0%	2.82µM*	.
Cc1cc(C)c(S(=O)(=O)N(CC(=O)O)CC(=O)O)c(C)c1	2.2	?	13.9%	13.2%	22.4µM*	6.7
O=S(=O)(NCC1CCCN(Cc2ccccc2O)C1)c1cccc2cccnc12 (stereo unspecified)	-5.0	-12.4%	-17.3%	41.1%	70.8µM*	7.0
N#Cc1ccccc1OCC(=O)Nc1nc(-c2ccccn2)cs1	-82.6*	.	.	.	.	?
COc1cc(C(=O)Oc2cccc(C(=S)N3CCOCC3)c2)cc(OC)c1OC	-1.5	-27.8%	?	-13.7%	22.4µM*	-5.6
C=C(C)C(=O)Nc1cccc(C2=NOC3(C2)C[C@@H](C(N)=O)N(C(=O)C(=C)C)C3)c1 (stereo partly specified)	-2.6	7.94µM*	5.01µM*	8.91µM*	?	8.7
O=C(CCN1C(=O)C2C3CCC(C3)C2C1=O)OCC(=O)c1ccc(Cl)cc1 (stereo unspecified)	0.5	-6.7%	-2.4%	23.0%	-7.9%[0.501 µM]	-0.7
Cc1[nH]c2ccccc2c1C(=O)COC(=O)c1ccc([N+](=O)[O-])s1	-28.5	?	?	-6.0%	31.6µM*	-13.6
CSc1ccc(CCNC(=O)c2cc(C)nc3c2c(C)nn3-c2ccccc2)cc1	.	-0.3%	-3.7%[57.1 µM]	42.5%	-2.3%[59 µM]	.
NC(=O)c1c(NC(=O)c2ccccc2)sc2c1CCC2	-10.8	-12.5%	?	67.5%	-43.6%	-7.9
CCOCCn1ccc2c(OCC(=O)Nc3ccc(OC(F)(F)F)cc3)cccc2c1=O	.	-1.3%	-5.8%	21.4%	2.5%[59 µM]	.
COc1ccc(Br)cc1CNc1ccc2[nH]c(=O)[nH]c2c1	-20.4	50.1µM*	39.8µM*	?	?	-22.2
O=C(c1cc(-c2ccccc2)n[nH]1)N1CCc2c([nH]c3ccccc23)C1c1ccccn1 (stereo unspecified)	-18.4	?	-37.5%	-5.6%	?	-11.0
N#CCCN(C(=O)COC(=O)c1cc(S(=O)(=O)N2CCOCC2)ccc1Cl)c1ccc(F)cc1	2.5	-15.8%	7.1%	7.9%	?	2.9
